Laboratory results taken from PubChem BioAssay AID1159580 (chemical genetic matrix, 2015).
Screen size: about 5,500 compounds; about 2,000 (36%) were called active. About 18% were inconclusive and are not listed. Rule as the data show it: active = normalized growth mostly below about 0.91 (no sharp cut-off); inconclusive = no clear call, values can overlap the other calls; inactive = mostly above about 0.92. The list shows a part of the results.

Test: chemical genetic growth profiling, strain panel (AID 1159580);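 also: tested at 20 µM; growth read once vehicle control cultures reached saturation at 30 °C; 1 = growth at the plate median or of vehicle wells; lower values mean less growth of the strain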
Conditions: S. cerevisiae deletion strains, growth OD

Measured: normalized growth

Oc1ccc(Cn2cc[nH]c2=S)cc1
active: locus YNL197C, strain WHI3, active compounds read low 0.477 | locus YOR083W, strain WHI5 (second series), active compounds read low 0.681
inactive: locus YAL040C, strain CLN3, active compounds read low 0.993 | locus YCL061C, strain MRC1 (second series), active compounds read low 1.01 | locus YDR363W, strain ESC2, active compounds read low 1 | locus YER002W, strain NOP16, active compounds read low 1.03 | locus YGR229C, strain SMI1, active compounds read low 0.986 | locus YMR307W, strain GAS1, active compounds read low 1 | locus YNL175C, strain NOP13, active compounds read low 1 | locus YNL224C, strain SQS1, active compounds read low 0.999 | locus YPL055C, strain LGE1, active compounds read low 1.01
